Whole data set: some 33,000 sequences, median “E-score (-0.5 to 0.5)” near -0.041, cut for the highest 2% near 0.37. This is one part of a sample in which the highest values are shown more often than they occur.
molecular target: T1, Ecm22 (UniProt Q05958); test: PBM E-score (8-mer binding enrichment) (E-score (-0.5 to 0.5)); higher = stronger / more preferred TF binding; details: protein concentration: 200 nM; construct: GST-full length
T1 sequence: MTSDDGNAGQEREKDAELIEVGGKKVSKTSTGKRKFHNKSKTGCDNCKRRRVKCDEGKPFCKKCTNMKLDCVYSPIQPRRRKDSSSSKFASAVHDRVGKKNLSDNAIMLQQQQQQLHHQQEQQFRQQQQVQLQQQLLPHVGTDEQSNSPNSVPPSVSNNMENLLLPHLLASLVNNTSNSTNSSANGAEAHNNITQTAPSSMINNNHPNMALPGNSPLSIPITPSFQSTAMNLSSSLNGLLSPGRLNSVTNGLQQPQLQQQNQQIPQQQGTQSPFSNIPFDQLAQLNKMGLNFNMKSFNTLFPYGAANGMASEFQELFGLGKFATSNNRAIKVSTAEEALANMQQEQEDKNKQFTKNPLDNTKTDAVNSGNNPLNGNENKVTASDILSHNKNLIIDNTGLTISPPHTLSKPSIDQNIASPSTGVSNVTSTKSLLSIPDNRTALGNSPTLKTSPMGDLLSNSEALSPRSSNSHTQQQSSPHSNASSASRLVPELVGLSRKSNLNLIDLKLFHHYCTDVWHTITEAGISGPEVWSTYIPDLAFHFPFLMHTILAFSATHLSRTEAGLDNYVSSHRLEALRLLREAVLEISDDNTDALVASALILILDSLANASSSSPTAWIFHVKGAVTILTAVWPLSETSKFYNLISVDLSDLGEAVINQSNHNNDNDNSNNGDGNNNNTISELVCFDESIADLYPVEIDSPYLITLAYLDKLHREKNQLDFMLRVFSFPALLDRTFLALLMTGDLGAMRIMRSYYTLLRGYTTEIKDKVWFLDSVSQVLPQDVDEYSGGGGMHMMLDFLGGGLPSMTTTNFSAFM
Protocol: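 Universal 'all 10-mer' protein binding microarrays (Agilent AMADID 015681) probed with GST-tagged S. cerevisiae TFs (full-length or DBD) made by in vitro transcription/translation (PURExpress), about 100-200 nM. Bound TF was detected with fluorescent anti-GST. Each ungapped 8-mer (which stands for itself and its reverse complement) is scored by the PBM enrichment score (E-score), a modified Wilcoxon-Mann-Whitney statistic from -0.5 to +0.5, computed with the Universal PBM Analysis Suite. Scale: above 0.35 generally sequence-specific binding.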

Point of comparison: AAGAGGTG, “PBM E-score” value -0.0239. Against it:
- AGTCTTTG — lower, -0.0796
- ATCTCGGC — higher, 0.0673
- CGCTAAGA — higher, 0.149
- CCACTGCC — higher, -0.0201
- GCAGGCCA — higher, -0.00078
- CACCCCCG — lower, -0.2
- TCAGTCGA — higher, 0.0318
- CAAGCGGG — lower, -0.0323
- ATTCTACA — higher, 0.0155
- GAGAGCGC — lower, -0.0803
- AACGAGCA — higher, 0.46
- CACGAGCC — higher, 0.143
- AACGAGCC — higher, 0.442
- CACGAGCG — higher, 0.201
- TACGAGCA — higher, 0.467
- AACGAGCG — higher, 0.459
- TGCGAGCA — higher, 0.238
- AGCGAGCG — higher, 0.345
- CACGAGCA — higher, 0.0712
- GACGAGCC — higher, 0.0624
- GACGAGCA — higher, 0.0907
- TCCGAGCA — higher, 0.236
- AGCGTGGG — lower, -0.0957
- GGTTGGAC — lower, -0.241
- AACCGAAA — higher, 0.235
- AAATTCTG — lower, -0.0343
- ACCGGATC — lower, -0.0309
- CAAGTGCG — lower, -0.0245
- ACTCCATA — lower, -0.195
- CAGGAGAC — higher, 0.0295
- AGGATGAG — lower, -0.0765
- ACCATAGC — lower, -0.261
- GAACCGGC — higher, -0.0167
- GCCTTTAA — lower, -0.198
- AGCGAGCT — higher, 0.309
- ACCGAGCT — higher, 0.235
- AACGAGCT — higher, 0.445
- CCGCTTTC — lower, -0.0554
- GGCCTCCC — lower, -0.0791
- GTCGCAGA — higher, 0.123
- ATCGCATA — higher, 0.289
- CTCGCATA — higher, 0.376
- CTCGCATC — higher, 0.304
- GTCGCATA — higher, 0.369
- CTCGCAGA — higher, 0.0487
- ACCTTTCG — higher, 0.094
- TAAAGCGA — higher, 0.213
- TGTTTAAA — lower, -0.172
- CGTTTAAG — higher, 0.429
- CGTTTAAA — higher, 0.453
- AGTTTAAA — higher, 0.0639
- GGTTTAAC — higher, 0.0725
- AGTTTAAG — lower, -0.127
- CCTTTAAG — lower, -0.259
- CGTTTAAC — higher, 0.465
- AGTTTAAC — higher, 0.09
- ACGGCCCG — higher, 0.208
- GGCGATAC — higher, 0.0112
- AAGCGGCT — lower, -0.0695
- AACCCGGC — higher, 0.11
- GCCACAAC — lower, -0.055
- AGGAAATG — lower, -0.11
- ATCGGTTA — higher, 0.362
- CTCGGTTA — higher, 0.383
- GTCGGTTA — higher, 0.369
- GTCGGTCA — higher, 0.258
- CTCGGTTC — higher, 0.265
- CACGGTTA — higher, 0.0472
- CGCGGAGC — higher, 0.116
- AGAGAGAT — lower, -0.163
- ACGAGCCT — higher, 0.407
- TCGAGCCA — lower, -0.126
- CCGAGCCG — higher, 0.227
- ACGAGCCG — higher, 0.389
- CCGAGCCA — higher, 0.138
- AGGAGCCG — lower, -0.0656
- ACGAGCCA — higher, 0.404
- AGGAGCCT — lower, -0.308
- ACGAGCCC — higher, 0.365
- CCATTAGC — lower, -0.0326
- CTTCTGGC — lower, -0.199
- GAACTCCC — higher, 0.178
- ACCTTAAC — higher, 0.0365
- GTTTAAAC — higher, 0.285
- TCGAGAAA — higher, 0.0202
- CCGAGAAC — higher, 0.204
- ACGAGAAT — higher, 0.385
- ACGAGAGT — higher, 0.328
- ACGAGAAG — higher, 0.313
- ATGAGAAT — lower, -0.0978
- ACGAGAAC — higher, 0.4
- ACGAGAAA — higher, 0.375
- CCGAGAAA — higher, 0.247
- AGGACCAT — higher, 0.00977
- ATTCTACC — lower, -0.12
- GACAGGCA — lower, -0.0606
- AACATCCG — higher, 0.158
- GGTGGAAC — higher, 0.236
- ACGGCACT — higher, 0.0515
- ATGATGAC — lower, -0.0358
- CAAGCTTC — higher, 0.0567
- CTTTTTTA — lower, -0.19
- ACCTCGTG — higher, 0.251
- ACCTCGTC — higher, 0.17
- CCCTCGTC — higher, 0.119
- ACCTCGTA — higher, 0.463
- GCCTCGAA — higher, 0.0731
- CCCTCGGA — higher, 0.211
- GCCTCGTA — higher, 0.481
- CCCTCGTA — higher, 0.477
- GCCTCGGA — higher, 0.175
- AACGGTAA — higher, 0.267
- ACTGGGTA — higher, 0.0533
- ATGCGTCA — higher, 0.0653
- ACCGCTAA — higher, 0.144
- GGGGTTAC — higher, 0.0772
- CTGTGCCA — lower, -0.185
- AGCATCAG — lower, -0.0729
- ATTCTAAC — lower, -0.0713
- AGGCCTGA — lower, -0.274
- GTAGGGGA — lower, -0.206
- AGACGATA — higher, 0.143
- ATACGATA — higher, 0.458
- GCACGATA — higher, 0.0343
- CTACGATA — higher, 0.311
- GTACGATA — higher, 0.456
- ACACGATA — higher, 0.152
- AAGAACCT — lower, -0.208
- GTAAAGCA — higher, 0.0968
- TGAAAAAA — lower, -0.0832
- ACGTACCA — higher, 0.306
- CCGTACCG — higher, 0.455
- TCTTACCA — higher, 0.061
- CCGTACCC — higher, 0.433
- CGGTACCG — higher, 0.234
- GCGTACCC — higher, 0.229
- GCGTACCA — higher, 0.273
- ACGTACCC — higher, 0.295
- CCGTACCA — higher, 0.423
- TCGTACCA — higher, 0.488
- TGGTACCA — lower, -0.0735
- ACGTACCG — higher, 0.301
- AGGAACCG — higher, 0.0955
- GAGTCTAA — lower, -0.115
- CATAGGAC — lower, -0.091
- TCTATGCA — lower, -0.148
- AGTCGTTG — higher, 0.184
- AGTCGTTA — higher, 0.273
- CGTCGATC — higher, 0.0984
- CGTCGTTA — higher, 0.374
- GGTCGTTA — higher, 0.339
- CGTCGTTC — higher, 0.479
- AGTCGCTC — higher, 0.177
- CGCCGTTC — higher, 0.362
- AGTCGTTC — higher, 0.425
- CAATTGAC — lower, -0.0565
- AGGTCTGC — lower, -0.195
- CGGGAATA — higher, 0.0624
- CGAACCCA — higher, 0.167
- TCATCGGA — higher, -0.0141
- ATGCAGAC — higher, -0.0112
- AACTGCGG — higher, 0.0437
- TGGCACCA — lower, -0.213
- ACGCATAA — higher, 0.0983
- CCGCATAA — higher, 0.119
- TCGCATAA — higher, 0.388
- AGTAAAGA — lower, -0.225
- CGTAAAAG — higher, 0.367
- CGTAAATC — higher, 0.349
- CGTAAAAC — higher, 0.367
- CGTAAATA — higher, 0.377
- CGTAAAGA — higher, 0.389
- AGTAAATA — higher, 0.00942
- CGTAAAAA — higher, 0.404
- CGTAAAGC — higher, 0.348
- GACACTCC — lower, -0.0444
- CAGGGTAG — lower, -0.148
- AATCTTTA — lower, -0.0885
- CCCTGACC — higher, -0.0114
- CGCGATAG — higher, 0.135
- CCATTTGC — lower, -0.0821
- AGTCGAAC — higher, 0.0504
- GACGCAAA — higher, 0.114
- GAAAAGAA — higher, 0.0308
- CAGTTCCA — higher, -0.0209
- AGTATACT — higher, 0.102
- GGTATACA — lower, -0.21
- AGTATACG — higher, 0.433
- TGTATACA — higher, 0.0967
- CGTATACG — higher, 0.489
- AGTATACC — higher, 0.0306
- AGTATACA — higher, 0.0981
- AGTATATG — higher, -0.0215
- CGTATACA — higher, 0.46
- GGTATACC — higher, 0.0922
- CGTATACC — higher, 0.469
- CGAATACG — higher, 0.362
- AGGAGAAA — lower, -0.281
- TCGATCAA — higher, 0.0228
- CGTAATGC — higher, 0.162
- CGGAACAA — higher, 0.168
- TATGGGAA — lower, -0.0838
- GCTTTTGA — lower, -0.115
- AACCCTTG — lower, -0.0616
- CGGATACC — higher, 0.0623
- CGGATACA — higher, 0.162
- CGGATACG — higher, 0.386
- ATAGACAT — lower, -0.0449
- CCAGCGAC — lower, -0.231
- CGATAGCG — higher, 0.128
- CGGCGACG — higher, 0.0233
- CCTATACA — higher, -0.00901
- ATTATACG — higher, 0.476
- ACTATACG — higher, 0.463
- ATTATACC — higher, 0.104
- CCTATACC — lower, -0.0658
- CCTATACG — higher, 0.465
- ACTATACA — higher, 0.108
- ACTATACT — higher, 0.144
- ATTATACA — higher, 0.0593

— the supplement of paper PMC3334620
